According to PubChem BioAssay (Tox21):
Records with an inconclusive call do not appear. Active and inactive are the calls of the source. Unless noted, the call rests on the fitted dose curve; in most records, active means well fitted curve in the direction sought with a large enough effect in the repeat runs; inconclusive means weak or mixed curves; inactive means no such curve, though single readings can be large; an effect the other way counts as inactive or inconclusive.

Columns and labels:
[1] = A CellTox Green Cytotoxicity Assay to monitor cytotoxicity in HepG2 cells - 8 hour (AID 1224890); further: nearly all actives have a fitted effect of over 45% in size; further: potency means the concentration at half of the fitted maximal effect
In short: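 Cells and non-lytic dye reagent are dispensed together (600 HepG2 cells/well) and incubated 5 h before DMSO compound transfer. Kinetic fluorescence is then recorded in the same wells during 40 h at 37 C.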

[2] = qHTS assay to identify small molecule antagonists of the estrogen receptor alpha (ER-alpha) signaling pathway using the BG1 cell line in the presence of 0.1 nM 17-beta-estradiol - cell viability counter screen (AID 1259241); further: nearly all actives have a fitted effect of over 40% in size; further: potency means the concentration at half of the fitted maximal effect
In short: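 Following 5 days in phenol red-free medium with charcoal-stripped serum, VM7Luc4E2 cells received test compounds alongside 0.1 nM 17beta-estradiol (final) at 37C for 22 hr. Live cells were then quantified via protease-substrate fluorescence.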

[3] = qHTS assay to identify small molecule antagonists of the androgen receptor (AR) signaling pathway using the MDA cell line in the presence of 0.5 nM R1881 - cell viability counter screen (AID 1259242); further: nearly all actives have a fitted effect of over 45% in size; further: potency means the concentration at half of the fitted maximal effect
In short: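 Steps: plate MDA-kb2 cells, rest 5 hr at 37C without CO2; pin in compounds in DMSO; add R1881 to 0.5 nM final; incubate 16 hr; add CellTiter-Fluor, 30 min; read fluorescence.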

[4] = qHTS assay to identify small molecule phospholipidosis (PLD) inducers (AID 1259344; active means well fitted curve in the direction sought with a large enough effect; an effect the other way counts as inactive or inconclusive)
In short: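 Accumulated phospholipid, stained red by LipidTOX during 24 h compound treatment of HepG2 cells at 37 C, is quantified from images as pit number and intensity, normalised per cell using Hoechst-stained nuclei.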

[5] = qHTS assay to identify small molecule HDAC inhibitors (AID 1259364); further: potency means the concentration at half of the fitted maximal effect;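 further: wild-type HCT-116 cells with endogenous class I/II HDAC activity; nearly all actives have a fitted effect of over 45% in size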
In short: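 Cells (HCT-116, wild type) are seeded at 1,500 per well, incubated overnight, treated with compound in DMSO for 2 hr, then developed with HDAC-Glo I/II reagent for 30 min at room temperature.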

[6] = qHTS assay to identify small molecule HDAC inhibitors - cell viability counter screen (AID 1259365); further: series mostly up to about 92 µM; nearly all actives have a fitted effect of over 50% in size
In short: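 HCT-116 wild-type, overnight attachment; 2hr drug exposure, 37C; CellTiter-Glo luminescent ATP readout after 30min RT.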

[7] = qHTS assay to identify small molecule agonists of the sonic hedgehog signaling (Shh) pathway - cell viability counter screen (AID 1259366); further: nearly all actives have a fitted effect of over 50% in size; further: potency means the concentration at half of the fitted maximal effect
In short: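 Compounds in DMSO were pin-transferred onto 3T3 Gli1-Luc cells that had settled 4hr; plates then stood 24hr at 37C and 5% CO2. One hour before the end, CellTiter-Fluor was added and fluorescence recorded.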

[8] = qHTS assay to identify small molecule antagonists of the sonic hedgehog signaling (Shh) pathway - cell viability counter screen (AID 1259367); further: nearly all actives have a fitted effect of over 55% in size; further: potency means the concentration at half of the fitted maximal effect
In short: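 CellTiter-Fluor signal in conditioned medium-stimulated 3T3 Gli1-Luc cells, 23 hr compound exposure, 37C.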

[9] = molecular target: Estrogen receptor (Homo sapiens) (UniProt P03372); test: qHTS assay to identify small molecule antagonists of the estrogen receptor alpha (ER-alpha) signaling pathway using the BG1 cell line in the presence of 0.1 nM 17-beta-estradiol (AID 1259244); further: nearly all actives have a fitted effect of over 50% in size; further: potency means the concentration at half of the fitted maximal effect
In short: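 Antagonist mode: compounds in DMSO are pinned onto VM7Luc4E2 reporter cells, 0.1 nM final 17beta-estradiol is added, and after 22 h at 37C luciferase luminescence is measured with ONE-Glo.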

[10] = molecular target: Androgen receptor (Homo sapiens) (UniProt P10275); test: qHTS assay to identify small molecule antagonists of the androgen receptor (AR) signaling pathway using the MDA cell line in the presence of 0.5 nM R1881 (AID 1259243); further: nearly all actives have a fitted effect of over 50% in size; further: potency means the concentration at half of the fitted maximal effect
In short: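 Stably transfected MDA-kb2 cells express luciferase from an MMTV promoter bearing both AR and GR response elements. Compounds plus 0.5 nM R1881 (final) were incubated 16 hr at 37C without CO2, then luminescence measured.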
On the % scale 0 is the no-effect control and ±100 the full control effect.

Sequence of Estrogen receptor (Homo sapiens) (P03372 whole entry, looked up): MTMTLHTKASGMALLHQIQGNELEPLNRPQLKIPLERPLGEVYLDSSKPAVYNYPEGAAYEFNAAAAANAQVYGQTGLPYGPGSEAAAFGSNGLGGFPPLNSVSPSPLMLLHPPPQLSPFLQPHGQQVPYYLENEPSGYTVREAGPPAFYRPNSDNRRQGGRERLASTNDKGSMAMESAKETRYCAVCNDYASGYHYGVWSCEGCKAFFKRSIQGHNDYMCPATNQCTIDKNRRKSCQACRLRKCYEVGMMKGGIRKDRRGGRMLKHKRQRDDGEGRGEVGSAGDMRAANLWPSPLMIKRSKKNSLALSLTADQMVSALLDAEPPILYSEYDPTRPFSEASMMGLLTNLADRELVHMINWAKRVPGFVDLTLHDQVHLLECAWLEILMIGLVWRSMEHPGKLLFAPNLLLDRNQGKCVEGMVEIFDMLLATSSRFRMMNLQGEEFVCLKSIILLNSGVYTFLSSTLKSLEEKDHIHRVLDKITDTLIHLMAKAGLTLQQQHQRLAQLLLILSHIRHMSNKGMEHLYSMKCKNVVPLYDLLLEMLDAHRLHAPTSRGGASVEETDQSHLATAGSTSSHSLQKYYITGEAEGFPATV
Sequence of Androgen receptor (Homo sapiens) (P10275 whole entry, looked up): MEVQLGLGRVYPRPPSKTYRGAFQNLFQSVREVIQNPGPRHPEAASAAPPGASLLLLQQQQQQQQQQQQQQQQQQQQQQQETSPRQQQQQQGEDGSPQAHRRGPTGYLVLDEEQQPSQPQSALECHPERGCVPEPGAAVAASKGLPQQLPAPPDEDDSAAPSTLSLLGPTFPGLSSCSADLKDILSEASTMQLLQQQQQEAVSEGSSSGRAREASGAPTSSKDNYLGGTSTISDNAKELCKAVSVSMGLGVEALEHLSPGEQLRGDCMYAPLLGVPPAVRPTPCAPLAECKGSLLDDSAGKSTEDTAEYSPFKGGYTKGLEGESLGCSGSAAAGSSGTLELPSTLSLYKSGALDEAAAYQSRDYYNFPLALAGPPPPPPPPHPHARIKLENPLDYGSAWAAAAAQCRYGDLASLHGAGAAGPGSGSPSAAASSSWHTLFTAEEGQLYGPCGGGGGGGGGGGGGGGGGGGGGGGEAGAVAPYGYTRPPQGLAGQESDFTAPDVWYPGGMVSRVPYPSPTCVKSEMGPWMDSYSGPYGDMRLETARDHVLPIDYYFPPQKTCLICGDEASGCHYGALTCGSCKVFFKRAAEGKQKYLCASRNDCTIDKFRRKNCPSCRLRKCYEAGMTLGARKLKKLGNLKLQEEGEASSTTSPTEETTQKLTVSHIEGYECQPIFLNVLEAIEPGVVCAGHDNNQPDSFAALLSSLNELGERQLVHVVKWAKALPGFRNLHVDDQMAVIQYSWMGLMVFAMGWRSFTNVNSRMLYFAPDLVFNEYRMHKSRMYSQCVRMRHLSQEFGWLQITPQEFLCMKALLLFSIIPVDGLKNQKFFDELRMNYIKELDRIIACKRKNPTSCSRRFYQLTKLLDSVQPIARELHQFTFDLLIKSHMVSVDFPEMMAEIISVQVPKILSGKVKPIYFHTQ

CC[C@@H]([C@H](C)O)n1ncn(-c2ccc(N3CCN(c4ccc(OC[C@@H]5CO[C@@](Cn6cncn6)(c6ccc(F)cc6F)C5)cc4)CC3)cc2)c1=O
active: Potency [3] 26.6 µM
inactive: Potency [1] | Potency [2] | outcome [4] | Potency [5] | Potency [6] | Potency [7] | Potency [8]

CC1=C(/C=C/C(C)=C\C=C\C(C)=C\C(=O)O)C(C)(C)CCC1
inactive: Potency [1] | Potency [2] | Potency [3] | Potency [5] | Potency [6]

CC(C)(C)C(=O)O
inactive: Potency [1] | Potency [2] | Potency [3] | Potency [5] | Potency [6] | Potency [7] | Potency [8]

CO[C@@]12[C@H](COC(N)=O)C3=C(C(=O)C(C)=C(N)C3=O)N1C[C@@H]1N[C@@H]12
inactive: Potency [1] | Potency [3] | outcome [4] | Potency [5] | Potency [6]

CCOC(=O)c1ccccc1OC
inactive: Potency [1] | Potency [2] | Potency [3] | Potency [5] | Potency [6] | Potency [7] | Potency [8]

COc1cc2c(N3CCN(C(=O)Nc4ccc(OC(C)C)cc4)CC3)ncnc2cc1OCCCN1CCCCC1
inactive: Potency [1] | Potency [2] | Potency [9] | Potency [5] | Potency [6]

Fc1c(F)c(F)c(Br)c(F)c1F
inactive: Potency [1] | Potency [2] | Potency [3] | Potency [5] | Potency [6] | Potency [8]

CO[C@H]1C=CO[C@@]2(C)Oc3c(C)c(O)c4c(O)c(c5c(c4c3C2=O)=NC2(CCN(CC(C)C)CC2)N=5)NC(=O)/C(C)=C\C=C/[C@H](C)[C@H](O)[C@@H](C)[C@@H](O)[C@@H](C)[C@H](OC(C)=O)[C@@H]1C
inactive: Potency [1] | outcome [4] | Potency [5] | Potency [6]
active: Potency [2] 47.5 µM | Potency [10] 67.1 µM | Potency [9] 59.8 µM | Potency [7] 26.7 µM

O=c1[nH]c2ccc(S(=O)CCN3CCC(Cc4ccc(F)cc4)CC3)cc2o1 (centres undefined)
inactive: Potency [1] | Potency [2] | Potency [3] | Potency [5] | Potency [6] | Potency [8]

CN(C)C(=O)Nc1ccc(Oc2ccc(Cl)cc2)cc1
inactive: Potency [1] | Potency [2] | Potency [3] | Potency [5] | Potency [6] | Potency [7] | Potency [8]

CCOC(=O)CC(=O)C(=O)OCC
inactive: Potency [1] | Potency [2] | Potency [5] | Potency [6] | Potency [7] | Potency [8]

Cc1nccn1-c1ccc(Sc2cccc(C3(C(N)=O)CCOCC3)c2)cc1
inactive: Potency [1] | Potency [6] | Potency [7] | Potency [8]
active: Potency [9] 3.06 µM

Cc1occc1C(=O)Nc1ccc(C(=O)N2CCC(F)(F)/C(=C\C(=O)N3CCC(N4CCCCC4)CC3)c3ccccc32)cc1
inactive: Potency [1] | Potency [3] | Potency [5] | Potency [6]

O=C(O)c1ccc(CO)o1
inactive: Potency [1] | Potency [2] | Potency [3] | Potency [5] | Potency [6] | Potency [8]

CC1C2CC(CC2C2CCCC(O)C2)C1(C)C (centres undefined)
active: Potency [1] 43.6 µM
inactive: Potency [2] | Potency [3] | Potency [5] | Potency [8]

COc1cc2ncnc(Nc3ccc(F)c(Cl)c3)c2cc1OCCCN1CCOCC1
active: Potency [10] 26.6 µM | Potency [7] 15 µM
inactive: Potency [2] | Potency [3] | outcome [4] | Potency [5]

C=C(C)C(=O)OCCOC(=O)CC(C)=O
inactive: Potency [1] | Potency [2] | Potency [3] | Potency [5] | Potency [6] | Potency [7] | Potency [8]

CCCCCCCC/C=C\CCCCCCCC(=O)OC(CO)CO
inactive: Potency [1] | Potency [2] | Potency [3] | Potency [5] | Potency [6] | Potency [8]

O=C(c1ccc(O)cc1)c1ccc(Cl)cc1
inactive: Potency [1] | Potency [2] | Potency [3] | Potency [6] | Potency [8]

CCOC(=O)N1CCC(n2c(=O)[nH]c3cc(Cl)ccc32)CC1
active: Potency [10] 21.1 µM | Potency [9] 23.7 µM
inactive: Potency [1] | Potency [2] | Potency [5] | Potency [6] | Potency [7] | Potency [8]

CC(=N\O)/C(C)=N/O
inactive: Potency [1] | Potency [2] | Potency [3] | Potency [5] | Potency [6] | Potency [8]

Cc1cc(C(=C2C=CC(=Nc3ccc(S(=O)(=O)O)cc3S(=O)(=O)O)C=C2)c2ccc(Nc3ccc(S(=O)(=O)O)cc3)cc2)ccc1N
inactive: Potency [1] | Potency [3] | Potency [9] | Potency [5] | Potency [6] | Potency [7] | Potency [8]

Cc1cc2nc3ccc(=[N+](C)C)cc-3sc2cc1N
inactive: Potency [1] | PLD induction [4] -3.22% [at 0.306 µM] | Potency [8]
active: Potency [3] 2.66 µM | Potency [10] 1.5 µM | Potency [9] 26.6 µM | Potency [5] 10.6 µM

O=C(CCCN1CCN(c2ccc(F)cc2)CC1)NC1c2ccccc2CSc2ccccc21 (centres undefined)
inactive: Potency [1] | Potency [2] | outcome [4] | Potency [5] | Potency [6]

CCNC(=O)N1CCN(CCCC(c2ccc(F)cc2)c2ccc(F)cc2)CC1
active: Potency [2] 26.6 µM | Potency [9] 18.8 µM
inactive: Potency [1] | outcome [4] | Potency [5] | Potency [6] | Potency [8]

NC(=O)Cn1c(=O)cc(CCN2CCN(c3nccc4sccc34)CC2)c2ccc(F)cc21
inactive: Potency [1] | Potency [2] | Potency [3] | Potency [6]

CC(C)C(OC(=O)c1ccccc1)C(C)(C)COC(=O)c1ccccc1 (centres undefined)
inactive: Potency [1] | Potency [2] | Potency [3] | Potency [5] | Potency [6] | Potency [8]

Cc1cc(S(=O)(=O)O)ccc1N=Nc1c(O)ccc2ccccc12
active: Potency [2] 34.4 µM | Potency [3] 48.6 µM | Potency [5] 0.686 µM | Potency [7] 27.3 µM | Potency [8] 27.3 µM
inactive: Potency [1]

OC(CCCN1CCCCC1)(c1ccccc1)c1ccccc1
inactive: Potency [1] | Potency [3] | Potency [10] | Potency [9] | Potency [5] | Potency [6] | Potency [7] | Potency [8]

C=CCNc1nc(NCC=C)nc(N2CCN(C(c3ccc(F)cc3)c3ccc(F)cc3)CC2)n1
inactive: Potency [1] | Potency [2] | Potency [5] | Potency [6] | Potency [7]
active: Potency [10] 10.6 µM | Potency [9] 11.9 µM

C=CC(C)=CCC=C(C)C
inactive: Potency [1] | Potency [2] | Potency [3] | Potency [5] | Potency [6] | Potency [7] | Potency [8]

O=C(C(=O)c1ccccc1)c1ccccc1
inactive: Potency [1] | Potency [2] | Potency [3] | Potency [5] | Potency [6] | Potency [8]

O=C(N/N=C/c1ccc([N+](=O)[O-])o1)c1ccc(O)cc1
inactive: Potency [1] | outcome [4] | Potency [5] | Potency [6]
active: Potency [2] 26.6 µM | Potency [10] 3.76 µM | Potency [9] 26.6 µM | Potency [7] 29.8 µM

NC(=O)Nc1ccc(Cl)cc1
inactive: Potency [2] | Potency [3] | Potency [9] | Potency [5] | Potency [6] | Potency [7] | Potency [8]

CCC(Cc1ccccc1)(C(=O)c1ccc(N2CCOCC2)cc1)N(C)C (centres undefined)
inactive: Potency [1] | Potency [2] | Potency [5] | Potency [6]

O=C(N[C@@H](c1ccccc1)[C@@H]1CCCCN1)c1cccc(C(F)(F)F)c1Cl
active: Potency [7] 30.6 µM | Potency [8] 54.5 µM
inactive: Potency [1] | Potency [2] | Potency [5] | Potency [6]

NC(=O)N(O)[C@@H]1C=C[C@H](Oc2cccc(Oc3ccc(F)cc3)c2)C1
inactive: Potency [3] | Potency [5] | Potency [6] | Potency [7] | Potency [8]

NC(=O)Nc1ccc(Cl)c(Cl)c1
inactive: Potency [1] | Potency [2] | Potency [3] | Potency [5] | Potency [6] | Potency [7] | Potency [8]

CN1CCN(CCCN2c3ccccc3Sc3ccc(S(=O)(=O)N(C)C)cc32)CC1
inactive: Potency [2] | Potency [3] | outcome [4] | Potency [5] | Potency [6]
active: Potency [7] 11.9 µM

CNCCCC1c2ccccc2C=Cc2ccccc21
inactive: Potency [1] | Potency [2] | Potency [9] | Potency [5] | Potency [6]

CCOCCn1c(C2CCN(CCc3ccc(C(C)(C)C(=O)O)cc3)CC2)nc2ccccc21
inactive: Potency [2] | Potency [3] | Potency [10] | Potency [9] | Potency [5] | Potency [6] | Potency [7] | Potency [8]

Fc1ccccc1[C@@H](F)COC1CCC(Nc2ncnc3[nH]ncc23)CC1 (some centres undefined)
inactive: Potency [1] | Potency [5] | Potency [6] | Potency [7]
active: Potency [10] 15.4 µM
